Most compounds without a hit are left out; they make up all but 1.2% or so of the library.
RGS8-Gao reg: RGS8-Galphao binding modulators, primary screen, biochemical, multiplexed bead flow cytometry. actives lie on both sides. response (percent of control binding), % at 10 µM. 0.34% of 220,000 active. AID 1423, 2008; in the data active = response below about 60% or above about 140%; inactive = in between;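 also: Galphao activated as the GDP aluminium fluoride complex binding bead-coupled RGS8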
Target sequence (P09471 whole entry, looked up): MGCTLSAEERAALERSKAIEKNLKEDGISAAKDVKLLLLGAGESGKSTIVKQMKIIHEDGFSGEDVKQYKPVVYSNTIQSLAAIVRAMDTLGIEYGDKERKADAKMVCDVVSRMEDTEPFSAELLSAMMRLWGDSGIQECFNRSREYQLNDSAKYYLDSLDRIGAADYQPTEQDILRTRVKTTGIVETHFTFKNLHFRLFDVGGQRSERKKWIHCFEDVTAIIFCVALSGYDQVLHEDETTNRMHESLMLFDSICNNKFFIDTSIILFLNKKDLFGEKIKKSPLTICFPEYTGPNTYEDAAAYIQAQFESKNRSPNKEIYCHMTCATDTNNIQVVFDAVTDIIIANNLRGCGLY
RGS4-Gao reg: modulators of RGS4 binding to Galphao, primary screen, biochemical, multiplexed bead flow cytometry | Guanine nucleotide-binding protein G(o) subunit alpha (Homo sapiens), P09471 | actives lie on both sides | binding response (% of control), % at 10 µM | 0.33% of 220,000 active | AID 1415, 2008; in the data active = binding response below about 49% or above about 150%; inactive = in between;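 also: fluorescent Galphao activated with aluminum fluoride binding bead-coupled RGS4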
GSH bead fluor: compound fluorescence on glutathione beads, profiling panel, artefact control, biophysical, 488/530 nm, flow cytometry. GSH beads flow cytometry, compound fluorescence 488/530 nm; active compounds read high. fluorescence (KMESF) at 10 µM. 0.25% of 190,000 active. AID 1776, 2009; in the data active = fluorescence above about 89;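 also: glutathione beads carrying GST-tagged Bcl family fusion proteins plus one bare bead set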
RGS16-Gao HTS: modulators of RGS16 binding to Galphao, primary screen, biochemical, human proteins, multiplexed bead flow cytometry; bead-based flow cytometry RGS16-Galphao binding, fluorescence; actives lie on both sides; binding response (% of control), % at 10 µM; 0.38% of 220,000 active; AID 1441, 2008;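 also: Galphao activated by GDP with aluminum fluoride before binding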
Target sequence (O15492 whole entry, looked up): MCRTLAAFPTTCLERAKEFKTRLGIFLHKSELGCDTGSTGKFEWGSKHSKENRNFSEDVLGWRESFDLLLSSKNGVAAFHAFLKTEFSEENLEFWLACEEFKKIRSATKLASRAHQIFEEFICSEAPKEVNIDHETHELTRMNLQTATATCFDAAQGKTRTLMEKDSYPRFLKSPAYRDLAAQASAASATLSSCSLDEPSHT
Target sequence (P09471 whole entry, looked up): as the sequence (P09471 whole entry, looked up) above
Avidin bead fluor: green autofluorescence of compounds with avidin beads – biophysical, 488/530 nm, flow cytometry, artefact control, profiling panel | fluorescence (KMESF) at 10 µM | 0.38% of 220,000 active | compound fluorescence 488/530 nm; active compounds read high; in the data active = fluorescence above about 47
RGS7-Gao: RGS7-Galphao binding modulators, primary screen, biochemical, multiplexed bead flow cytometry; AID 1439, 2008; binding response (% of control), % at 10 µM; 0.35% of 220,000 active; actives lie on both sides; in the data active = binding response below about 49% or above about 150%; inconclusive = no clear call, values can overlap the other calls; inactive = in between;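 also: fluorescent Galphao held in activated GDP-AlF4 state binding bead-coupled RGS7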
RGS4-Gao HTS: modulators of RGS–Galpha-o binding, primary screen, biochemical, multiplexed beads, flow cytometry, RGS4/7/8/16/19 | shares compounds with RGS16-Gao HTS | multiplexed bead flow cytometry | RGS4–Galpha-o binding response, % at 10 µM | 99% of 1,600 active;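 also: fluorescently labeled Galpha-o bound to GDP with aluminium fluoride binding biotinylated RGS beads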
Biotin-avidin: disruption of biotin probe capture by avidin, counter-screen for RGS protein interaction modulators, biochemical, flow cytometry, bead-based | inhibition, % at 10 µM | shares compounds with RGS16-Gao HTS | streptavidin beads, fluorescein-biotin binding | 1,700 tested, under 10 active;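 active = inhibition above 50%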;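 also: median green fluorescence of gated singlet beads compared with DMSO control wells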
RGS8-Gao single: RGS8-Galphao binding modulators, confirmation, biochemical, multiplexed bead flow cytometry, single concentration; shares compounds with RGS16-Gao HTS; bead-based flow cytometry RGS8-Galphao binding, fluorescence; actives lie on both sides; binding response (% of control), % at 10 µM; 3% of 1,700 active; in the data active = binding response below about 72% or above about 130%; inactive = in between;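 also: Galphao activated as GDP AlF4 complex before binding bead RGS8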
RGS7-Gao confirm: RGS7-Galphao binding modulators, confirmation, biochemical, multiplexed bead flow cytometry, single concentration | response (percent of control binding), % at 10 µM | shares compounds with RGS16-Gao HTS | bead-based flow cytometry RGS7-Galphao binding; actives lie on both sides | AID 1837, 2009 | 7.8% of 1,700 active; in the data active = response below about 75% or above about 130%; inactive = in between;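 also: fluorescent Galphao activated with GDP and aluminum fluoride binding bead-coupled RGS7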
RGS16-Gao conf: modulators of RGS16-Galphao protein binding, confirmation, biochemical, single concentration, multiplexed bead flow cytometry | shares compounds with RGS16-Gao HTS | bead-based flow cytometry; actives lie on both sides | response (% of control binding), % at 10 µM | 4% of 1,700 active | AID 1838, 2009; in the data active = response below about 74% or above about 130%; inactive = in between;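 also: Galphao activated as the GDP aluminium fluoride complex binding bead-coupled RGS16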
RGS4-Gao confirm: modulators of RGS4-Galphao protein binding, confirmation, biochemical, single concentration, multiplexed bead flow cytometry; 4% of 1,700 active; binding response (% of control), % at 10 µM; actives lie on both sides; shares compounds with RGS16-Gao HTS; in the data active = binding response below about 74% or above about 130%; inactive = in between
RGS19-Gao single: regulators of RGS19-Galphao binding, confirmation, biochemical, single point, multiplexed bead flow cytometry. shares compounds with RGS16-Gao HTS. bead-based flow cytometry RGS19-Galphao binding; actives lie on both sides. response (percent of control binding), % at 10 µM. 5% of 1,700 active; in the data active = response below about 50% or above about 160%; inactive = in between
Of the large screens only hits and unclear results are named; the others gave an inactive call (follow-up assays come after a bar, where shown); [ ] = another dose, or the depositor's remark. Unless noted, no rule for the calls is given here.

CCC(C)(C)NC(=O)C1CCN(S(=O)(=O)c2cccs2)CC1	RGS4-Gao reg 465.1[activator], RGS16-Gao HTS 363.9[activator], Avidin bead fluor 80, RGS7-Gao 424.1[activator] | Biotin-avidin inactive | RGS8-Gao single inactive | RGS7-Gao confirm inactive | RGS16-Gao conf inactive | RGS4-Gao confirm inactive | RGS19-Gao single inactive
COc1cc(NC(=S)NC(=O)c2ccc(C(C)(C)C)cc2)ccc1NC(=O)c1cccs1	none
O=C1CCCc2ccccc2N1Cc1ccc(F)cc1	RGS7-Gao 170[activator] | RGS4-Gao HTS 111 | Biotin-avidin inactive | RGS8-Gao single inactive | RGS7-Gao confirm inactive | RGS16-Gao conf inactive | RGS4-Gao confirm inactive | RGS19-Gao single inactive
CSCC[C@H](NC(=O)COc1ccc(Cl)cc1)c1nc2ccccc2[nH]1	RGS16-Gao HTS 203[activator] | RGS4-Gao HTS 112 | Biotin-avidin inactive | RGS8-Gao single inactive | RGS7-Gao confirm inactive | RGS16-Gao conf inactive | RGS4-Gao confirm inactive | RGS19-Gao single inactive
CC(C)CCn1c(Sc2nc3ccccc3o2)nc2c1c(=O)[nH]c(=O)n2C	none
Cc1ccc(NC(=O)Cn2sc3nc(C)cc(C)c3c2=O)c(Cl)c1	RGS16-Gao HTS 16, RGS7-Gao inconclusive (no result: GSH bead fluor) | RGS4-Gao HTS 88 | Biotin-avidin inactive | RGS8-Gao single 65 | RGS7-Gao confirm inactive | RGS16-Gao conf 22 | RGS4-Gao confirm inactive | RGS19-Gao single 18
Cc1ccc(N(NC(=O)C(O)(c2ccccc2)c2ccccc2)C(=O)CCl)cc1	none
CCc1cccc(CC)c1NC(=O)COC(=O)c1cccc(S(=O)(=O)N2CCc3ccccc3C2)c1	none
O=C(Nc1ccccc1SCC1CSc2nc3ccccc3c(=O)n21)c1ccccc1Cl (configuration not stated)	none (no result: RGS8-Gao reg, RGS4-Gao reg, RGS16-Gao HTS, Avidin bead fluor, RGS7-Gao) | Biotin-avidin inactive | RGS8-Gao single inactive | RGS7-Gao confirm 75 | RGS16-Gao conf inactive | RGS4-Gao confirm inactive | RGS19-Gao single inactive
Cc1[nH]c2ccccc2c1SCC(=O)O	none
CC(=Nc1ccccc1)Nc1ccccc1	RGS8-Gao reg 159.0[activator] (no result: RGS16-Gao HTS) | RGS4-Gao HTS 144.3 | Biotin-avidin inactive | RGS8-Gao single inactive | RGS7-Gao confirm inactive | RGS16-Gao conf inactive | RGS4-Gao confirm inactive | RGS19-Gao single inactive
CSc1nnc(NC(=O)c2ccc(C)c(S(=O)(=O)N3CCOCC3)c2)s1	RGS8-Gao reg 12.0, RGS4-Gao reg 17.9, RGS16-Gao HTS 9.3, RGS7-Gao 13.6 | Biotin-avidin inactive | RGS8-Gao single inactive | RGS7-Gao confirm inactive | RGS16-Gao conf inactive | RGS4-Gao confirm inactive | RGS19-Gao single inactive
COc1ccc(/C(C)=N/NS(=O)(=O)c2cc(C)ccc2C)c(OC)c1	none
CC(C)CC(NC(=O)C(CC(C)C)NC(=O)C(Cc1ccc(OCc2ccccc2)cc1)NC(=O)OC(C)(C)C)C(N)=O (configuration not stated)	none
CC1(C)CC(N=Cc2c(O)n(Cc3ccc4c(c3)OCO4)c(=O)c3ccccc23)CC(C)(C)N1	RGS7-Gao inconclusive
CN1C(=O)N(CN2CCCCC2)C2C1N(C)C(=O)N2CN1CCCCC1 (configuration not stated)	RGS8-Gao reg 154[activator] | RGS4-Gao HTS 127
O=C(CSc1ccccc1)Nc1cc(S(=O)(=O)N2CCOCC2)ccc1N1CCOCC1	RGS8-Gao reg 15, RGS4-Gao reg 22, RGS16-Gao HTS 13, RGS7-Gao inconclusive | Biotin-avidin inactive | RGS8-Gao single inactive | RGS7-Gao confirm inactive | RGS16-Gao conf inactive | RGS4-Gao confirm inactive | RGS19-Gao single inactive
Cc1nn(-c2ccccc2)c(N2CCCC2)c1/C=N/NC(=O)c1ccccc1O	none
O=C(O)c1ccccc1S(=O)(=O)NCC(O)COC1CCCCC1 (configuration not stated)	none
Cc1ccc(-n2c(C)n[nH]c2=S)cc1C	none
O=C1NCCCCC1NS(=O)(=O)c1ccc(F)c(F)c1 (configuration not stated)	RGS7-Gao inconclusive (no result: GSH bead fluor)
Cc1[nH]n(-c2ccccc2)c(=S)c1C=Nc1ccc([N+](=O)[O-])cc1	RGS16-Gao HTS 9.8 | RGS4-Gao HTS 86
COc1ccc(OC)c(S(=O)(=O)N2CCC(C(=O)NCCc3ccc(OC)c(OC)c3)CC2)c1	none (no result: RGS8-Gao reg, RGS4-Gao reg, RGS16-Gao HTS, Avidin bead fluor, RGS7-Gao) | Biotin-avidin inactive | RGS8-Gao single inactive | RGS7-Gao confirm inactive | RGS16-Gao conf inactive | RGS4-Gao confirm inactive | RGS19-Gao single inactive
CC(=O)N1CCc2ccc(NC(=O)c3c(-c4c(Cl)cccc4Cl)noc3C)cc21	RGS7-Gao inconclusive (no result: GSH bead fluor)
CCOC(=O)C(=O)Nc1ccccc1C(=O)OC	none
COc1ccc(S(=O)(=O)n2[nH]c(=O)c(CCO)c2C)c([N+](=O)[O-])c1	none
